From PubChem BioAssay (NCATS)
Inconclusive results are not listed. Calls of active or inactive are those of the source. The call rests on the fitted dose curve; in most records, active means well fitted cell-killing curve with a large enough effect; inconclusive means small, poorly fitted or top-dose-only effect, or effect the other way; inactive means no such curve, though single readings can be large or run the other way.

Key:
[1] = Quantitative High-Throughput drug screen in 47 multiple myeloma cell lines against the NCATS MIPE library collection: EJM_DSMZ cell viability assay (AID 1918926; further: nearly all actives have a fitted effect of over 30% in size)
In short: (§1)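 qHTS of the MIPE 4.0 collection: 500 myeloma cells/well, 48 h drug exposure at 37C in 5% CO2, then CellTiter-Glo for 5 min at room temperature before luminescence reading.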

[2] = Quantitative High-Throughput drug screen in 47 multiple myeloma cell lines against the NCATS MIPE library collection: KMM1_JCRB cell viability assay (AID 1918960); further: potency means the concentration at half of the fitted maximal effect; nearly all actives have a fitted effect of over 30% in size
In short: (§2)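 Cell viability inhibition in this qHTS is measured via ATP content (CellTiter-Glo) after 48 h drug exposure at 37 °C. Wells hold 500 cells; DMSO-treated wells define 100% and medium-only wells 0%.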

[3] = Quantitative High-Throughput drug screen in 47 multiple myeloma cell lines against the NCATS MIPE library collection: Karpas417_ECACC cell viability assay (AID 1918961); settings: Karpas417 myeloma viability, CellTiter-Glo ATP luminescence, 48 h; viability (% of DMSO): at 45.8 µM (top of the series); further: potency means the concentration at half of the fitted maximal effect
In short: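 CellTiter-Glo ATP luminescence gave viability after 48 h compound treatment at 37C of 500 multiple myeloma cells per well. Normalisation used DMSO-only wells as 100% and media-only wells as 0% viability; primary qHTS of approved and investigational drugs.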

[4] = Quantitative High-Throughput drug screen in 47 multiple myeloma cell lines against the NCATS MIPE library collection: Delta47_JCRB cell viability assay (AID 1918925; further: nearly all actives have a fitted effect of over 45% in size; further: potency means the concentration at half of the fitted maximal effect)
In short: as §1

[5] = Quantitative High-Throughput drug screen in 47 multiple myeloma cell lines against the NCATS MIPE library collection: AMO1_DSMZ cell viability assay (AID 1918927; further: nearly all actives have a fitted effect of over 30% in size; further: potency means the concentration at half of the fitted maximal effect)
In short: as §1

[6] = Quantitative High-Throughput drug screen in 47 multiple myeloma cell lines against the NCATS MIPE library collection: Karpas620_DSMZ cell viability assay (AID 1918959); further: nearly all actives have a fitted effect of over 30% in size; further: potency means the concentration at half of the fitted maximal effect
In short: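 Myeloma cells (500 per well) were exposed to MIPE 4.0 compounds by pin transfer and incubated 48 hours at 37C, 5% CO2. Viability was read as ATP by CellTiter-Glo luminescence, normalised to DMSO (100%) and media-only (0%) wells.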

[7] = Quantitative High-Throughput drug screen in 47 multiple myeloma cell lines against the NCATS MIPE library collection: ARP1_JJKsccF8 cell viability assay (AID 1918928; further: potency means the concentration at half of the fitted maximal effect; nearly all actives have a fitted effect of over 40% in size)
In short: as §2

[8] = Quantitative High-Throughput drug screen in 47 multiple myeloma cell lines against the NCATS MIPE library collection: ARD_JJKsccE7 cell viability assay (AID 1918929; further: potency means the concentration at half of the fitted maximal effect)
In short: as §1

Measured: Potency

O=C(C=Cc1cccnc1)NCCCCC1CCN(C(=O)c2ccccc2)CC1
active: [2] 14.8 nM | [3] 13200 nM
inactive: [1]

C[C@H]1C[C@@H]2[C@@H]([C@@H](O)C[C@@]3(C)[C@H]2CC[C@]3(O)C(=O)CO)[C@@]2(C)C=CC(=O)C=C12
active: [3] 132 nM
inactive: [4] | [1] | [5] | [6]

CNC(=O)CN1CCC(Oc2cc3c(Nc4cccc(Cl)c4F)ncnc3cc2OC)CC1
active: [4] 18.7 nM | [7] 37.2 nM | [8] 1 nM | [6] 1 nM | [2] 14.8 nM

COc1cc2c(Oc3ccc4[nH]c(C)cc4c3F)ncnc2cc1OCCCN1CCCC1
active: [4] 3320 nM | [7] 23500 nM | [6] 2960 nM | [2] 2350 nM

COC(=O)c1ccc2c(C(=Nc3ccc(N(C)C(=O)CN4CCN(C)CC4)cc3)c3ccccc3)c(O)[nH]c2c1
active: [4] 6620 nM | [5] 4690 nM | [7] 23500 nM | [2] 1660 nM | [3] 187 nM
